Experimental data published in the supplement of paper PMC12808144.

What follows are compounds tested on Mel-DCC-11-R (assay: cell viability relative to DMSO control (fraction of DMSO control); higher = less cytotoxic, active = 0.8 or less). Settings: 1 µM; 120 h; vemurafenib co-treatment 8 µM.
Procedure, shortened: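 Cells in 40 µl per well went into 384-well plates pre-spotted acoustically with a TargetMol library of 315 approved anti-cancer drugs, each at 1 µM in duplicate, for 120 h. Seeding was 2500/well for NHEM-hTERT immortalized melanocytes and 1500/well for patient-derived Mel-DCC-11 and its resistant subline Mel-DCC-11-R, which was run alone and with 8 µM of its selecting drug. Luminescence was read with ATPlite 1step. Viability was normalised to vehicle-treated controls and averaged over duplicates.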

Structure (SMILES) | cell viability
CC(C)[C@H](NC(=O)[C@H](CC(=O)O)NC(=O)[C@H](CCCCN)NC(=O)[C@@H](N)CCCNC(=N)N)C(=O)N[C@@H](Cc1ccc(O)cc1)C(=O)O [Thymopentin] | 1.04 (inactive)
Cc1ccc(NC(=O)C2(c3ccc4c(c3)OC(F)(F)O4)CC2)nc1-c1cccc(C(=O)O)c1 [Lumacaftor] | 1.04 (inactive)
CS(=O)(=O)OCCCCOS(C)(=O)=O [Busulfan] | 1.13 (inactive)
O=C([O-])CCCc1ccccc1.[Na+] [Sodium Phenylbutyrate] | 1.07 (inactive)
COc1ccc2cc3[n+](cc2c1OC)CCc1cc2c(cc1-3)OCO2 [Berberine] | 0.918 (inactive)
COc1cc2ncnc(Nc3ccc(F)c(Cl)c3)c2cc1OCCCN1CCOCC1 [Gefitinib] | 0.629 (active)
C/C=C1/NC(=O)[C@H]2CSSCC/C=C/[C@H](CC(=O)N[C@H](C(C)C)C(=O)N2)OC(=O)[C@H](C(C)C)NC1=O [Romidepsin] | 0.0432 (active)
Cc1c(C(=O)Nc2ccc(N3C[C@@H](C)O[C@@H](C)C3)nc2)cccc1-c1ccc(OC(F)(F)F)cc1 [Sonidegib] | 1.2 (inactive)
C[C@@H]1C[C@H]2[C@@H]3CCC4=CC(=O)C=C[C@]4(C)[C@@]3(F)[C@@H](O)C[C@]2(C)[C@@]1(O)C(=O)COP(=O)([O-])[O-].[Na+].[Na+] [Dexamethasone Sodium Phosphate] | 0.927 (inactive)
Cc1ccc(NC(=O)c2ccc(CN3CCN(C)CC3)cc2)cc1Nc1nccc(-c2cccnc2)n1 [Imatinib] | 1.1 (inactive)
